# Compound activity: PubChem, National Center for Advancing Translational Sciences (NCATS)
# This excerpt belongs to a sample that is enriched for hits.
# LASV entry inh = blocks Lassa virus binding to or entry into cells; Lassa virus pseudotype entry inhibition, cell reporter; Potency, µM (top dose mostly 37.9 µM), usual class: inhibitors; actives 1.2% (n = 300,000); calls by dose curve; tested in HEK293 cells; note: nearly all actives have a fitted effect of over 50% in size
# MARV entry inh = blocks Marburg virus binding to or entry into cells | Marburg virus pseudotyped entry inhibition, cell reporter | Potency, µM (highest dose often 37.8 µM), hits mostly inhibitors | actives 1.8% (n = 300,000) | AID 540276; calls by dose curve; tested in HEK293 cells
# AMA1-RON2 inh = disrupts binding of P. falciparum AMA1 to RON2; AID 720542; Potency, µM (top dose mostly 58.2 µM), actives largely listed as inhibitors; AlphaScreen AMA1-biotinylated RON2 peptide binding; actives 0.2% (n = 360,000); active = well fitted inhibition curve with a large enough effect; inconclusive = small, poorly fitted or top-dose-only effect; inactive = no such curve, though single readings can be large or run the other way; note: nearly all actives have a fitted effect of over 45% in size
#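 AMA1 (3D7) with his tag at 25 nM final met compounds first, then biotinylated RON2 peptide at 25 nM; detection used donor plus acceptor beads, 10 µg/mL apiece, read by AlphaScreen after 30 min at room temperature.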
# Shiga toxin inh = inhibitors of Shiga toxin in Vero cells; actives 9.2% (n = 290,000); Vero cells, Shiga toxin protein synthesis inhibition reporter; inhibition, % at 38.7 µM; in the data active = inhibition mostly above about 28%, no sharp cut-off; inactive = mostly below about 43%
# Cycloheximide cs = affects cycloheximide protein synthesis inhibition readout, counter-screen. cell reporter, cycloheximide protein synthesis inhibition counterscreen. max response, %. actives 12% (n = 300,000); in the data active = max response mostly above about 13%, no sharp cut-off; inactive = mostly below about 14%; note: read at 38.3 µM for the half of the compounds with a filed dose
# Hits are given with their value; . = inactive; ? = inconclusive; / = not tested or not shown; [ ] = dose if it differs, or a comment.
SMILES,LASV entry inh,MARV entry inh,AMA1-RON2 inh,Shiga toxin inh,Cycloheximide cs
Nc1c(C(=O)Nc2ccc3c(c2)OCCO3)nnn1Cc1cccc(Br)c1,.,.,.,/,/
COc1ccccc1CNc1ncccc1[N+](=O)[O-],/,/,.,.,.
O=C(NNC(=S)NC(=O)c1ccco1)c1ccc(F)cc1,/,/,.,.,10.2
CN(C)CCCNc1nc(-c2ccccc2)nc2ccccc12,.,12.6µM,.,.,.
COc1ccccc1OCCCOc1ccc([N+](=O)[O-])cc1Cl,.,?,.,125.7,50.0
COC(=O)c1ccc(NC(=O)CNS(=O)(=O)c2cccs2)cc1,?,.,.,.,19
CS(=O)(=O)N(CC(=O)NCC1CCCO1)c1cccc(Cl)c1 (stereo unspecified),.,.,.,.,15
CCOC(=O)c1ccccc1NS(=O)(=O)c1ccc(N2CCCCS2(=O)=O)cc1,.,/,/,/,/
O=C(c1ccccc1Cc1ccccc1)N1CCN(S(=O)(=O)c2ccccc2[N+](=O)[O-])CC1,.,?,.,/,/
CC1Cc2ccccc2N1C(=O)CSc1nc2ccccc2s1 (stereo unspecified),.,.,.,41,24
O=C1N/C(=C/c2ccc(Br)s2)C(=O)N1c1ccccc1,?,?,.,65.3,16.0
C/C(=N/NC(=O)c1ccncc1)c1ccc(NC(=O)c2ccc(Cl)cc2Cl)cc1,.,?,.,.,63
O=C(Nc1ccc(F)cc1)N1CCCCCC1,.,.,.,31,15
O=C(NNCc1ccccc1)c1ccccc1,.,?,.,/,/
O=C(NC(=S)Nc1ccc(N2CCN(C(=O)c3ccccc3)CC2)cc1)c1cccs1,?,?,.,.,.
O=C(Nc1ccc(N2CCCC2)cc1)c1cccc(F)c1,?,?,.,145,54
C[C@H]1CN=C(N(C)C)N1CCCC1CCCCC1,/,/,.,/,/
COc1ccc2nc(NC(=O)c3ccc(S(=O)(=O)N4CCC(C)CC4)cc3)sc2c1,.,/,/,/,/
COc1cc(CCC(=O)NCc2ccc3c(c2)CCN3C(=O)c2cccc(C)c2)cc(OC)c1OC,.,/,/,/,/
COc1ccc(NC(=O)c2ccc(COc3ccc(C)cc3)o2)cc1,/,/,.,73,34
O=C(Nc1ccc2nc[nH]c2c1)c1ccco1,.,.,.,71,30
C[C@H](CO)N1C[C@H](C)[C@@H](CN(C)Cc2ccncc2)Oc2c(NS(=O)(=O)c3cn(C)cn3)cccc2C1=O,/,/,.,/,/
CNc1nnc(Sc2ncccc2[N+](=O)[O-])s1,?,.,.,.,.
CCOC(=O)C1=C(CN2CCC(C(=O)OCC)CC2)NC(=O)NC1c1ccc(Cl)cc1 (stereo unspecified),.,.,/,/,/
c1coc(-c2nnc(-c3cccs3)o2)c1,?,.,.,81,49
SMILES,LASV entry inh,MARV entry inh,AMA1-RON2 inh,Shiga toxin inh,Cycloheximide cs
COc1cccc(/C=N/Nc2ccc(Cl)nn2)c1OC,/,/,.,/,/
Cc1c(C(=O)N/N=C/c2ccc(O)c(Br)c2)sc(N)c1C#N,?,?,.,.,.
CC1CCCC(NC(=O)COC(=O)C2=COCCO2)C1C (stereo unspecified),/,/,.,/,/
O=C(NCC1CCCN(C(=O)Cc2ccccc2Cl)C1)c1ccc(F)cc1 (stereo unspecified),/,/,.,.,.
CN1CCc2c(sc3c2C(=O)NC(c2cccs2)N3)C1 (stereo unspecified),.,.,.,35.1,33.6
CCc1ccc(NC(=O)CSC2=Nc3ccccc3C3=NC(CCC(=O)NCCc4ccccc4)C(=O)N23)cc1 (stereo unspecified),.,/,/,/,/
CCCC1(C)C(C#N)(C#N)C1(C#N)C#N,4.1µM,16µM,/,/,/
CCCc1c(-c2ccc(O)cc2)nn(-c2ccc(O)cc2)c1-c1ccc(O)cc1,0.291µM,?,.,.,.
CC(C)Oc1cccc(C(=O)C2CCCN(C(=O)CCc3cnn(C)c3)C2)c1 (stereo unspecified),.,.,.,65.8,51.6
N#C/C(=C\c1ccc(N2CCOCC2)o1)C(=O)Nc1ccc(O)cc1,?,?,.,68,31
CC[C@H](C)[C@H](NC(=O)[C@H](CC(=O)O)NC(=O)[C@H](CC(C)C)NC(=O)[C@H](NC(C)=O)C(c1ccccc1)c1ccccc1)C(=O)N[C@H](C(=O)N[C@@H](Cc1c[nH]c2ccccc12)C(=O)O)[C@@H](C)CC,/,/,/,.,.
Cc1ccc(NC(=S)NCCC2=CCCCC2)cc1,.,?,.,89.0,33.5
Cc1ccc2sc(NNC(=O)c3cc(=O)c4ccccc4o3)nc2c1C,/,/,.,43.6,15.6
CCc1ccc(N2C(=O)C3CCCN3C2=S)cc1 (stereo unspecified),.,.,.,51.6,.
O=C(NN=C1CCN(Cc2ccccc2)CC1)c1ccccc1O,.,.,.,35,22
Cc1c(C(=O)N2CCOCC2)oc2c1-c1nn(CC(=O)NCc3cccc(Cl)c3)cc1CC2,.,/,/,/,/
CC1CCCCN1CC(=O)Nc1ccc(Oc2ccccc2)cc1 (stereo unspecified),?,?,.,.,.
CCn1ncc([N+](=O)[O-])c1C(=O)Nc1ccc(C)c(C)c1,/,/,.,.,.
COc1ccc(-c2nc(CCNC(=O)c3ccco3)cs2)cc1OC,?,?,.,.,.
COc1ccc2oc3ccc(OC)cc3c(=O)c2c1,.,?,.,.,22
c1ccc(C2=NN(c3ccccc3)CC2)cc1,/,/,.,114.0,60.9
